About 7,500 (2.1%) of roughly 360,000 compounds were called active. Not shown: some 8% with an inconclusive outcome. Calls come from the whole dose curve; as a rule, active = well fitted cell-killing curve with a large enough effect; inconclusive = small, poorly fitted or top-dose-only effect, or effect the other way, or another doubt; inactive = no such curve, though single readings can be large or run the other way. What follows is part of a selection rich in actives, with near analogues and random picks from the rest. A call without a number means that no potency is given here.
test: qHTS for induction of synthetic lethality in tumor cells producing 2HG: qHTS for the HT-1080-IDH1KD cell line; details: HT-1080 IDH1 knockdown viability, ATP luminescence, 48 h; series mostly up to 46.1 µM
How it was run: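 Using the IDH1-knockdown HT-1080 line run in the same batch and compound series as the NT line, viability after 48 h at 37 °C was determined by CellTiter-Glo luminescence and expressed as % activity.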
Potency is the fitted concentration of half-maximal effect.

Structure (SMILES) | Potency
Cc1ccc(-c2nc3c(Cl)cc(C(F)(F)F)cn3c2Cc2cccc(Cl)c2)cc1 | inactive
CC1(c2cccc(N)c2)OCCO1 | inactive
CC1(C(=O)Nc2cccnc2)Cc2c(-c3ccccc3)ccnc2O1 (stereo not drawn) | inactive
COCCOC(=O)c1[nH]c2c(c1C)C(=O)CC(c1ccc(OC)cc1)C2 (stereo not drawn) | inactive
CCNC(=O)C1(C)CCN(Cc2ccc(C(=O)OCC)o2)C1 (stereo not drawn) | inactive
C[C@@H]1CN([C@H](C)CO)S(=O)(=O)c2ccc(C#CC3CCCCC3)cc2O[C@H]1CN(C)C(=O)Cc1ccncc1 | inactive
Cc1onc(-c2c(Cl)cccc2Cl)c1C(=O)c1c[nH]c(C(=O)NC2CC2)c1 | inactive
CC1(C(=O)Nc2ccc3c(c2)OCCO3)CSCC(=O)N1CCOc1ccccc1 (stereo not drawn) | inactive
CCc1ccccc1NC(=O)[C@@H]1CCC(=O)N1C1OC(=O)c2c1ccc(OC)c2OC (stereo partly drawn) | inactive
CCOC(=O)C(=Cc1ccccc1)C(=O)c1ccccc1 | 18.4 µM (active)
COc1cc(OC)cc(C(=O)N[C@H](C(=O)NNC(=O)c2ccc(Br)cc2)C(C)C)c1 | inactive
O=C(C[C@H]1C[C@H]2c3cc(NS(=O)(=O)c4ccc(F)cc4)ccc3O[C@H]2[C@H](CO)O1)NCc1cc(F)ccc1F | inactive
COc1ccc(-c2[nH][nH]c(=O)c2NC(=O)c2ccc([N+](=O)[O-])cc2)cc1 | inactive
Cc1nc2c(OCc3ccc(Cl)cc3Cl)cccn2c1N(C)CC1CC1 | 14.6 µM (active)
CO[C@@H]1CN(C)C(=O)c2cc(NC(=O)Nc3cc(F)ccc3F)ccc2OC[C@H](C)N(C(=O)c2ccccn2)C[C@@H]1C | inactive
O=C(CO/N=C/c1ccccc1O)NNC(=O)c1ccccc1Cl | inactive
Cc1cc(C)n(CC(O)CN(c2ccccc2)S(=O)(=O)c2ccc3ccccc3c2)n1 (stereo not drawn) | inactive
Cc1ccc(C)c(OCC(=O)NNC(=O)C2CCC2)c1 | inactive
Cn1c(Nc2ccc(F)cc2)nc2cc(-c3ccsc3)sc2c1=O | inactive
CC1(C)CN(CCc2ccccc2)C(=O)[C@H]1CC(=O)Nc1ccc(Br)cc1 | inactive
COC(=O)c1ccc(NCc2cc(O)ccc2O)cc1 | 20.6 µM (active)
CCCOC(=O)c1[nH]c2c(c1C)C(=O)CC(c1cccs1)C2 (stereo not drawn) | 0.651 µM (active)
COc1ccccc1-n1nnnc1SCC(=O)NC(=O)Cc1ccccc1 | inactive
CC(C)n1ncc2c(C(=O)N3CCN(Cc4cccs4)CC3)cc(C3CC3)nc21 | inactive
CCCCCc1c(-c2cccc(Br)c2)ncn1CCc1ccccc1OC | 18.4 µM (active)

Structure (SMILES) | Potency
CC(C)[C@H](NC(=O)c1ccccc1F)C(=O)Nc1cccc(S(=O)(=O)N2CCOCC2)c1 | inactive
Cc1cccc(CS(=O)(=O)c2ncc(Cl)c(C(=O)Nc3ccc(F)cc3)n2)c1 | 16.4 µM (active)
C[C@H](CO)N1C[C@H](C)[C@@H](CN(C)C(=O)C2CCCCC2)OCc2cnnn2CCCC1=O | inactive
O=C(N/N=C/c1ccccc1O)/C(=C/c1ccccc1)CCO | 3.26 µM (active)
Oc1ccccc1-c1cc(-c2ccc(Cl)cc2)n[nH]1 | 16.4 µM (active)
CC(C)c1ccc(NC(=O)[C@@H](NC(=O)N2CC(=O)Nc3ccccc32)C(C)C)cc1 | 13 µM (active)
O=C(COC(=O)c1cccc(Cl)c1Cl)NC1CCCCCC1 | inactive
O=C(O)C(c1ccccc1)N1C(=O)/C(=C\c2ccc(-c3cccc(Cl)c3)o2)SC1=S (stereo not drawn) | inactive
COc1cc(C)c(CN2CCN(C(=O)CCC(=O)c3ccc(C)s3)CC2)cc1OC | inactive
CCOc1ccccc1NC(=O)Cn1nnc(C(=O)NCc2cccs2)c1N | 0.411 µM (active)
COc1ccc(CCNC(=O)c2cnc(Cl)c(Cl)c2)cc1 | inactive
O=C(NCc1cccc(C(F)(F)F)c1)c1ccc2sc(COCCO)nc2c1 | inactive
CC(=O)NC(Cc1c[nH]c2ccccc12)C(=O)O (stereo not drawn) | inactive
O=C(CSc1nc(Nc2ccccc2)nc(N2CCOCC2)n1)Nc1cc(Cl)ccc1O | 18.4 µM (active)
COc1cccc(-c2nnc(NC(=O)c3ccc(S(=O)(=O)N(CC(C)C)CC(C)C)cc3)o2)c1 | 2.59 µM (active)
NC(=O)c1ccccc1N(Cc1ccccc1)S(=O)(=O)c1ccccc1 | inactive
Cc1nc(N2CCN(c3ccccn3)CC2)c2c(C)c(C(=O)Nc3ccc(F)cc3)sc2n1 | inactive
COc1ccc(NC(=O)C2(C)Cc3c(-c4cccc(NC(C)=O)c4)ccnc3O2)cc1OC (stereo not drawn) | 14.6 µM (active)
Cc1cc(C)nc(NS(=O)(=O)c2ccc(N3C(=O)C4CCCCC4C3=O)cc2)n1 (stereo not drawn) | inactive
CCCCOC(=O)Nc1nnc(CC(=O)NCc2ccccc2)s1 | 5.17 µM (active)
CC(C)CCOc1ccc(C(=O)Nc2cc(S(=O)(=O)N3CCOCC3)ccc2N2CCOCC2)cc1 | inactive
CCOc1ccc(CCNC(=O)COC(=O)c2ccc(C)c(S(=O)(=O)N3CCOCC3)c2)cc1OCC | inactive
O=S1(=O)CC(N2CCN(c3ccccn3)CC2)CN1Cc1ccc(F)cc1 (stereo not drawn) | inactive
CC(OC(=O)c1cccnc1Cl)C(=O)NC1CCCCC1 (stereo not drawn) | inactive
CC(C)NC(=O)C1(C)CCCCN1Cc1cccc(C(F)(F)F)c1 (stereo not drawn) | inactive

Structure (SMILES) | Potency
O=C(COC(=O)COc1cc(Cl)c(Cl)cc1Cl)NC1CC1 | inactive
CCCNC(=O)c1cc2c(c(-c3cccc(-c4ccc(C#N)cc4)c3)n1)[C@@H](CCO)N(C(=O)CC)C2 | inactive
CCCCc1ccc(S(=O)(=O)NC(=O)C2(C)CCN2C(=O)c2ccccc2)cc1 (stereo not drawn) | inactive
Nc1c(C(=O)NCc2ccccc2)nnn1Cc1cccc(Cl)c1 | 14.6 µM (active)
CCCCN1C[C@H](c2ccc(Br)cc2)[C@@H](CC(=O)Nc2ccc(Br)cc2)C1=O | inactive
NC(N)=N/N=C/c1ccc(Cl)c([N+](=O)[O-])c1 | 23.1 µM (active)
CN(C)c1nc(=Nc2cccc(Cl)c2)ss1 | inactive
Cc1ccc(S(=O)(=O)N[C@H]2CCC[C@@H]2O)cc1 | inactive
Fc1cccc(Cc2c(-c3ccc(Cl)cc3)nc3ccc(Cl)cn23)c1 | inactive
N#C/C(=C(/O)COC(=O)COc1ccc(Cl)cc1)c1nc2ccccc2[nH]1 | inactive
Cc1[nH]c2ccccc2c1C(=O)COC(=O)c1c(-c2ccccc2)noc1C | 23.1 µM (active)
Cc1nnc(NC(=O)c2ccc3nccnc3c2)s1 | inactive
CC1(C(=O)NS(=O)(=O)Cc2cccc(Cl)c2)CCN1C(=O)Cc1ccc(Cl)cc1Cl (stereo not drawn) | inactive
CCCNC(=O)C1(C)CCN(C(=O)c2ccc(F)cc2Cl)C1 (stereo not drawn) | inactive
O=C(COc1ccc(Cl)cc1Cl)N/N=C/c1ccccn1 | inactive
Cc1ccc(-c2nc3c(C)cc(Br)cn3c2Cc2ccccc2)cc1 | inactive
COc1ccc(-n2cc(CNC3CCOCC3)c(-c3cccc(F)c3)n2)cc1 | 18.4 µM (active)
CCCNC(=O)c1cc(C2CCCN(C(=O)c3ccc4c(c3)CCO4)C2)on1 (stereo not drawn) | inactive
CCCCc1nc2ccc(F)cc2cc1C | inactive
Cn1c(NCc2cccnc2)nc2cc(-c3ccc(F)cc3)sc2c1=O | inactive
Cc1cccc(C(=O)NC2CCN(CC(=O)Nc3cccc(Cl)c3)CC2)c1 | inactive
CCN(CC)CCn1c(/N=C/c2cc(Br)ccc2O)nc2ccccc21 | inactive
CCCCCNC(=O)C(c1ccc(OC)cc1)n1c(=O)c(-c2ccccc2)nc2ccccc21 (stereo not drawn) | inactive
Cc1ccc(C(=O)NNC(=O)c2cccs2)cc1 | inactive
CCc1nc2c(OCCc3cccc(OC)c3)cccn2c1N(C)C(=O)c1ccc(C)cc1 | inactive

Structure (SMILES) | Potency
O=C(NCCc1cccc(F)c1)C1CC(O)CN1C(=O)Nc1ccccc1 (stereo not drawn) | inactive
COc1ccc(NC(=O)C2Cc3c(-c4cccc(NC(C)=O)c4)ccnc3O2)cc1OC (stereo not drawn) | inactive
O=C(Nc1ccc(Cl)cn1)c1ccccc1-c1ccccc1 | inactive
O=C(Cc1ccccc1)NCc1ccc(F)cc1 | inactive
COc1ccc(NC(=O)CNC(=O)Cc2ccccc2)cc1OC | inactive
COc1ccc(/C=C(\NC(=O)c2ccc(OC)c(OC)c2)C(=O)NCCc2c[nH]c3ccccc23)cc1 | inactive
CC(=O)Nc1cccc(-c2cc3nc(NCc4cccnc4)n(C)c(=O)c3s2)c1 | inactive
Cc1onc(-c2c(Cl)cccc2Cl)c1C(=O)NNC(=O)c1c(-c2c(Cl)cccc2Cl)noc1C | inactive
C/C(CC1CC(C)(C)OC1=O)=N/Nc1nc(-c2ccccc2)cs1 (stereo not drawn) | inactive
CC(C)c1ccc2c(c1)c(SC(C)(C)C)c(CC(C)(C)C(=O)O)n2Cc1ccc(Cl)cc1 | 18.4 µM (active)
CCOC(=O)c1cc(-c2sc(NC(=O)c3ccccc3)nc2C)n(CCO)n1 | inactive
O=C(NNC(=O)c1ccc(Cl)cc1Cl)c1cccs1 | inactive
Cc1ccc(S(=O)(=O)/N=C2\C=C(NS(=O)(=O)c3ccc(C)cc3)C(=O)c3ccccc32)cc1 | inactive
CC1(C)CN(Cc2cccnc2)C(=O)[C@H]1CC(=O)Nc1ccc(Br)cc1 | inactive
CC(OC(=O)c1ccc(NC(=O)CC#N)cc1)C(=O)Nc1ccc(S(=O)(=O)N2CCCC2)cc1 (stereo not drawn) | inactive
CSc1ncccc1C(=O)NCC(c1ccco1)N1CCCCC1 (stereo not drawn) | inactive
N#Cc1ccc(C(C(=O)NCc2ccccc2)n2c(=O)c(-c3ccco3)nc3ccccc32)cc1 (stereo not drawn) | inactive
C[C@@H]1CN([C@@H](C)CO)S(=O)(=O)c2ccc(C#Cc3cccc(F)c3)cc2O[C@H]1CN(C)S(=O)(=O)c1cn(C)cn1 | inactive
c1ccc(Cn2nnc3c(N4CCCCC4)ncnc32)cc1 | inactive
C[C@H]1CN([C@@H](C)CO)C(=O)CCCn2nncc2CO[C@@H]1CN(C)Cc1ccc(Oc2ccccc2)cc1 | inactive
COc1ccc(-c2ccc(CN3C(C(C)C)C(=O)N(Cc4cn(CC5CCCCC5)nn4)CCS3(=O)=O)cc2)cn1 (stereo not drawn) | inactive
Cc1ccc(-c2nc3ccccn3c2Nc2ccc(F)cc2)o1 | inactive
Cc1ccc(-c2csc(-c3cc(C)on3)n2)cc1 | inactive

Reference: PubChem BioAssay AID686971 (National Center for Advancing Translational Sciences (NCATS), 2013)
